# EP2 mod = modulates human prostaglandin E2 receptor EP2 signaling; induction, % at 25 µM; AID 940; EP2-expressing cells, cAMP HTRF FRET, PGE2 co-stimulation; 260,000 compounds, 0.83% hits; P43116;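 active means compounds whose cAMP rise, as percent of the full-agonist control response, exceeds 60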;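 further: rat C6 glioma line stably carrying human EP2 under a CMV promoter; the protocol text gives 20 µM as final concentration; 100% = response of wells given 1 µM PGE2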
# S1P4 ag = human S1P4 receptor agonism | O95977 | S1P4-expressing cell line, agonist reporter assay | activation, % at 4.98 µM | 220,000 compounds, 0.35% hits | AID 1509; in the data active means activation above about 11%;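 further: 0% = DMSO vehicle and 100% = reference agonist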
# Target sequence (O95977 whole entry, looked up): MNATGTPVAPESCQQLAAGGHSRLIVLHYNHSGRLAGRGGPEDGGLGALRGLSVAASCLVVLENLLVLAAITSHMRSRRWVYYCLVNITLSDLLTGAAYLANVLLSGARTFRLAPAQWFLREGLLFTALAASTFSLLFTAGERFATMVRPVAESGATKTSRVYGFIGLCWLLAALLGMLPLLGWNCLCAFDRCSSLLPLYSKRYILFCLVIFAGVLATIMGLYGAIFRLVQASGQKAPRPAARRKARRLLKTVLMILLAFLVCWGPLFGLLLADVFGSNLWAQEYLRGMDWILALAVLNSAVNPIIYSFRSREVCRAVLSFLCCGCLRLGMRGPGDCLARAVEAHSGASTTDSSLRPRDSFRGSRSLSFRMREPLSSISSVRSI
# S1P3 antag = blocks the human S1P3 receptor. 170,000 compounds, 0.27% hits. inhibition, % at 4.98 µM. AID 485. Q99500. CHO S1P3 NFAT-BLA reporter, FRET fluorescence, antagonist mode;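 active means inhibition above the plate cutoff, the mean inhibition of test wells on that plate plus 3 SD, cut at about 28% in these data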;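 further: cells challenged with S1P at its EC80 of 0.8 µM; blue over green emission ratio from cleaved BLA substrate after 4 h stimulation; 0% = S1P-stimulated wells and 100% = unstimulated DMSO-only wells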
# PGE2 EP2 inh = blocks the human prostaglandin E2 receptor EP2 | 260,000 compounds, 0.52% hits | inhibition, % at 25 µM | C6 glioma cells expressing human EP2, cAMP TR-FRET; cells stimulated with saturating PGE2 | P43116;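 active means percent inhibition above 40 after rounding to a whole number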;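 further: rat C6 glioma host cells with rolipram phosphodiesterase inhibitor present; the protocol text gives 20 µM as final concentration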
# Pf gamet viab = P. falciparum stage V gametocyte viability inhibition | inhibition, % at 10.9 µM | P. falciparum stage V gametocytes, ATP luminescence, 24 h | 150,000 compounds, 0.065% hits;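 active means inhibition above the mean plus 3 SD of compounds within the control limits, set per campaign, cut at about 38% in these data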;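 further: 0% = DMSO wells and 100% = medium only without gametocytes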
# S1P4 antagonist = antagonists of human S1P4 receptor | 220,000 compounds, 0.26% hits | S1P4-expressing cells, antagonist mode, reporter read-out | AID 1510 | O95977 | inhibition, % at 4.98 µM; in the data active means inhibition above about 29%;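 further: 0% = wells stimulated with agonist and 100% = vehicle wells without agonist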
# An asterisk follows results filed as active; . = not tested or not shown; ! = not active in a repeat. Sampled rows, rich in hits. Any-hit rate of the full collection: about 1.9%.
SMILES,EP2 mod,S1P4 ag,S1P3 antag,PGE2 EP2 inh,Pf gamet viab,S1P4 antagonist
Cc1ccc(-n2c(C3CC3c3ccc(Cl)cc3)n[nH]c2=S)cc1 (stereo not drawn),48.1,1.4,.,3.4,.,-19.4
CN(C)c1ccc(/C=C/c2ccc3c4ccccc4ccc3[n+]2-c2ccccc2)cc1,-49.9,-2.9,55.2*,18.5,-14.0,10.7
CCc1ccc2[nH]c(=O)c(CN(CCN(C)C)C(=O)Nc3ccc(Cl)cc3)cc2c1,-63.7,.,.,16.3,.,.
Cc1cc(/C=N/n2cnnc2)c(C)n1-c1ccc(OCc2ccc(F)cc2)cc1,-6.3,-0.1,76.9*,7.5,.,-21.5
COc1cc(OC)c(-c2nc(-c3ccccc3)no2)cc1OC,20.4,.,.,7.6,.,.
COC(=O)c1[nH]c2ccc(C)cc2c1NS(=O)(=O)c1ccc(F)c(C)c1,63.3*,-0.1,24.4,.,11.7,-14.3
Cc1ccc(-c2csc(N=C(N)N)n2)cc1,-43.7,0.5,-6.1,8.5,0.7,-10.0
O=c1oc2ccccc2cc1-c1csc(Nc2ccccn2)n1,-2.8,.,.,9.8,.,.
Cc1oc2ncnc(N)c2c1C,-1.9,2.1,-9.3,6.7,.,-3.2
Cn1c(=O)c2nc(NCc3ccccc3)cnc2n(C)c1=O,64.8*,0.6,27.9,.,6.5,7.8
C=C(C)CSc1nc2c(c(=O)n(C)c(=O)n2C)n1Cc1ccccc1Cl,73.7*,.,.,8.7,.,.
CCc1ccc2[nH]c(=O)c(CN(Cc3cccnc3)Cc3nnnn3C3CCCCC3)cc2c1,-6.5,.,.,11.0,.,.
CC1CCc2c(sc(NC(=S)NC(=O)c3cccnc3)c2C(N)=O)C1 (stereo not drawn),-60.8,.,.,10.7,.,.
CN(C)CCCN1c2ccc3ccccc3c2Sc2cccc(Cl)c21,-19.7,.,.,49.0*,.,.
Cc1ccc(C2C(C#N)=C(N)Oc3n[nH]c(-c4cccs4)c32)s1 (stereo not drawn),2.2,-3.3,17.2,43.5*!,.,9.4
CCC(C)Sc1nc2c(c(=O)n(C)c(=O)n2C)n1Cc1ccc(Cl)cc1 (stereo not drawn),70.3*,.,.,7.0,.,.
COc1cc(C2SCCCCCCCCCCSC(c3ccc(O)c(OC)c3)SCCCCCCCCCCS2)ccc1O (stereo not drawn),13.9,.,.,41.2*,.,.
CC1=NC(=O)C(N=O)N1c1ccccc1 (stereo not drawn),-89.5,.,.,50.8*,.,.
O=C1[C@@H]2[C@H](C(=O)N1CN1CCSCC1)[C@H]1[C@@H]3C=C[C@@H]([C@@H]4C(=O)N(CN5CCSCC5)C(=O)[C@@H]34)[C@@H]21,14.6,.,.,45.2*,.,.
CCN1CCN(C(c2cc3ccc(C)cc3[nH]c2=O)c2nnnn2Cc2ccc(OC)cc2)CC1 (stereo not drawn),-4.8,.,.,15.3,.,.
COc1cccc(C2(NC(=O)C3C4C=CC5(CN(C)C(=O)C35)O4)CCCC2)c1 (stereo not drawn),-27.4,.,.,3.7,.,.
O=C(O)CCC(=O)c1ccc2ccc3cccc4ccc1c2c34,-23.1,1.0,-9.6,53.2*!,.,-3.3
c1cncc(CSc2nnc3c4c5c(sc4nc(C4CC4)n23)CCCC5)c1,9.6,.,.,8.8,.,.
COc1cccc(CNCCO)c1OCc1ccccc1Cl,-17.4,0.5,-8.2,3.8,.,0.1
COc1ccc(N/C=C(\C#N)c2nc3ccccc3n2C)c(OC)c1,63.0*,1.5,.,5.8,-16.3,-13.8
SMILES,EP2 mod,S1P4 ag,S1P3 antag,PGE2 EP2 inh,Pf gamet viab,S1P4 antagonist
Cc1nnc(N2C(=O)C(O)=C(C(=O)c3ccco3)C2c2ccc(C(C)(C)C)cc2)s1 (stereo not drawn),12.1,-3.6,.,57.2*,.,-9.6
O=C(COC(=O)CCSc1ccccc1)Nc1cc(F)ccc1F,24.0,0.1,-8.3,13.5,16.8,-8.2
C=CCn1c(=S)[nH]c2scc(-c3cccs3)c2c1=O,-20.3,-0.6,1.4,62.9*,-16.5,-12.1
COc1ccc(S(=O)(=O)N2CCC(C(=O)N(C)Cc3ccccc3)CC2)cc1C,-0.9,.,.,3.8,.,.
CCCCOC(=O)CNc1n[nH]c(=S)[nH]c1=O,-31.7,-1.9,.,113.7*,-15.0,-9.3
C/C(=N\N(c1ccccc1)c1ccccc1)c1ccco1,61.7*,-0.3,-7.2,2.6,3.7,-4.4
COc1ccc2nc(/C=N/NC(=O)[C@H](CCSC)NC(=O)OC(C)(C)C)ccc2c1,-43.6,0.2,3.9,5.3,0.9,-16.6
Cc1ccc(S(=O)(=O)NC(C(=O)Oc2ccc3ccc(=O)oc3c2)c2ccccc2)cc1 (stereo not drawn),-18.1,5.1,-14.8,8.6,7.4,-4.3
Cc1ccccc1C1(O)CCN(CC(O)c2ccc3ccccc3c2)CC1 (stereo not drawn),-102.1,.,.,6.0,.,.
COc1nc(Nc2ccccc2)nc(N2CCOCC2)n1,-32.1,.,.,20.2,.,.
CCC(C(=O)OC)n1c(-c2ccccc2)nc2ccccc2c1=O (stereo not drawn),68.6*!,1.0,-15.6,7.3,-7.1,-7.4
CCOC(=O)c1c(NC(=O)COC)sc2c1CCC2,83.0*,.,.,3.8,.,.
CCCCOC(=O)C(C)Nc1n[nH]c(=S)[nH]c1=O (stereo not drawn),6.5,-2.8,.,36.0,-1.3,-8.4
Cn1cc(CCCC(=O)NC2CCCOC2)c2ccccc21 (stereo not drawn),-35.8,.,.,8.8,.,.
CCSc1nc2c(c(=O)n(C)c(=O)n2C)n1Cc1cccc2ccccc12,72.3*,.,.,13.4,.,.
CN(C)c1ccnc(NCc2ccccc2)c1C#N,-7.7,-0.6,-16.8,8.0,-35.6,-14.3
Fc1ccc(F)c(CN(CCCN2CCOCC2)Cc2cccnc2)c1,-3.6,.,.,12.6,.,.
CCCC1C(=O)N(c2ccccc2)C1c1ccccc1 (stereo not drawn),64.0*,-0.1,.,-3.1,.,-8.3
O=C(COC(=O)c1ccccc1C(=O)c1ccc(Cl)c([N+](=O)[O-])c1)NC1CCCCCC1,-40.0,-3.0,.,8.0,29.4,19.7
CCOc1ccccc1NC(=O)CSc1nnc(-c2ccc(C)cc2)o1,-5.5,.,.,5.9,.,.
CN(C)CCN1C(=O)CC[C@@]2(C)C1=CC[C@H]1[C@H]2CC[C@@]2(C)[C@H]1CC[C@]2(C)O,6.3,.,.,49.9*,.,.
O=C(COc1ccc2nsnc2c1)NCc1nc(-c2ccccc2)no1,-50.9,.,.,50.1*,.,.
O=C(/C=C/c1ccccc1O)c1ccco1,.,.,.,.,8.0,.
S=c1[nH]nc(C2CCCCC2)n1/N=C/c1ccc(Br)s1,63.1*,0.3,.,7.0,-39.3,4.0
CC1(C)CC(=O)C(C(C2=C(O)CC(C)(C)CC2=O)c2ccc(Br)s2)C(=O)C1 (stereo not drawn),-78.2,0.8,-11.9,51.0*,16.1,-13.4
CC(C)(Sc1cc(C(C)(C)C)c(O)c(C(C)(C)C)c1)Sc1cc(C(C)(C)C)c(O)c(C(C)(C)C)c1,-5.5,49.1*,-4.0,11.7,.,-18.6
CCCn1c(C)nc2c(c1=O)c1nc3ccccc3nc1n2CCc1ccccc1,.,-1.8,-44.9,.,.,0.3
c1cncc(CSc2nnc3c4ccccc4nc(C4CCCCC4)n23)c1,65.5*,.,.,8.9,.,.

# Compound activity: PubChem BioAssay, several laboratories
